Test results taken from the antibiotic and cytotoxicity screens of Wong et al. (2023).
Hit rate of the full screen: of about 39,000 compounds, about 1,500 (3.8%) were called active. The entries come from a sample that favours actives as a whole.

Test system: HSkMC (human skeletal muscle cells)
Assay: cytotoxicity call (relative viability < 0.9)
Conditions: 10 µM

Compound | cytotoxicity call
C[C@@H]1CN([C@H](C)CO)C(=O)c2cc(NC(=O)Cn3cnnn3)ccc2O[C@H]1CN(C)Cc1ccc(-c2ccccc2)cc1 | inactive
C[C@@H]1CN([C@H](C)CO)C(=O)c2cc(NC(=O)Nc3ccc(F)cc3)ccc2O[C@H]1CN(C)Cc1ccc(Oc2ccccc2)cc1 | inactive
CC(C)NC(=N)NC(=N)Nc1ccc(Cl)cc1.Cl | inactive
C[C@@H]1CN([C@@H](C)CO)S(=O)(=O)c2ccc(-c3ccc(F)cc3)cc2O[C@@H]1CN(C)S(C)(=O)=O | inactive
C[C@H]1CN([C@@H](C)CO)S(=O)(=O)c2ccc(-c3ccc(C(=O)N(C)C)cc3)cc2O[C@@H]1CN(C)C(=O)C1CC1 | inactive
C[C@@H]1CCCCO[C@H](CN(C)C(=O)c2ccncc2)[C@@H](C)CN([C@H](C)CO)C(=O)c2cc(NC(=O)CCCCCC(=O)Nc3ccccc3N)ccc2O1 | inactive
NCc1ccc(C(=O)O)cc1 | inactive
C[C@@H]1CN([C@@H](C)CO)C(=O)Cc2cc(NC(=O)Nc3ccc(C(F)(F)F)cc3)ccc2O[C@@H]1CN(C)Cc1ccncc1 | inactive
C[C@H](CO)N1C[C@H](C)[C@H](CN(C)C(=O)Nc2ccc(C(F)(F)F)cc2)Oc2ccc(NC(=O)Nc3ccc(C(F)(F)F)cc3)cc2CC1=O | active
CO[C@H]1O[C@H](CO)[C@@H](OC(=O)Nc2ccccc2-c2ccccc2)[C@H](OC(=O)Nc2ccccc2)[C@@H]1OC(=O)Nc1ccccc1 | inactive
Cc1cc(C(=O)O)cc(S(N)(=O)=O)c1 | inactive
CC1C=CC=CC=CC=CC=CC=CC=CC(OC2OC(C)C(O)C(N)C2O)CC2OC(O)(CC(O)CC(O)C(O)CCC(O)CC(O)CC(=O)OC(C)C(C)C1O)CC(O)C2C(=O)O (centres undefined) | inactive
CS(=O)(=O)N1C[C@H]2C[C@@H](F)[C@@H](O)[C@@H]2C1 | inactive
O=C(O)[C@H]1CCCNC1 | inactive
C/C(=N\N)c1ccc2ccccc2c1 | inactive
C=C(CO)C(=O)O[C@@H]1[C@H]2C(=C)C(=O)O[C@@H]2[C@H]2O[C@]2(C)CC/C=C(/C(=O)OC)[C@H]1OC(C)=O | active
Cc1noc(C)c1S(=O)(=O)Nc1ccc2c(c1)C(=O)N([C@@H](C)CO)C[C@H](C)[C@H](CN(C)C(=O)Nc1ccccc1)O2 | inactive
C[C@@H]1CN([C@@H](C)CO)C(=O)c2cc(NC(=O)CCCN(C)C)ccc2O[C@H]1CN(C)Cc1ccc(C(=O)O)cc1 | inactive
O=C(C[C@@H]1CC[C@@H](NC(=O)CN2CCOCC2)[C@@H](CO)O1)NCCc1ccccc1 | inactive
C[C@@H]1CCCCO[C@H](CN(C)C(=O)Nc2ccc(F)cc2)[C@@H](C)CN([C@H](C)CO)C(=O)c2cc(NC(=O)CCC(F)(F)F)ccc2O1 | inactive
Cc1noc(C)c1S(=O)(=O)Nc1cccc2c1O[C@H](CN(C)S(=O)(=O)c1ccccc1)[C@H](C)CN([C@@H](C)CO)C2=O | inactive
C[C@@H]1CN([C@H](C)CO)C(=O)Cc2cc(NC(=O)Nc3ccc(F)cc3)ccc2O[C@@H]1CN(C)Cc1ccc(C(F)(F)F)cc1 | active

Compound | cytotoxicity call
CO[C@@H](C(=O)N(C)C[C@H]1OCc2ccccc2-c2c(n(C)c3ccccc23)C(=O)N([C@H](C)CO)C[C@@H]1C)c1ccccc1 | inactive
C[C@H]1CN([C@@H](C)CO)C(=O)Cc2cc(NC(=O)Nc3ccc(C(F)(F)F)cc3)ccc2O[C@H]1CN(C)C(=O)Nc1ccc(F)cc1 | inactive
COC1=C2C[C@@H](C)C[C@H](OC)[C@H](O)[C@@H](C)/C=C(\C)[C@H](OC(N)=O)[C@@H](OC)/C=C/C=C(\C)C(=O)NC(=CC1=O)C2=O | active
C[C@@H]1CCCCO[C@@H](CN(C)Cc2ccc(C(F)(F)F)cc2)[C@@H](C)CN([C@H](C)CO)C(=O)c2cc(NC(=O)Nc3ccccc3)ccc2O1 | inactive
C[C@H](CO)N1C[C@H](C)[C@@H](CN(C)S(=O)(=O)c2cn(C)cn2)Oc2ccc(NC(=O)C3CCCCC3)cc2CC1=O | inactive
CC(C)NC(=O)Nc1ccc2c(c1)C(=O)N([C@@H](C)CO)C[C@@H](C)[C@H](CN(C)S(=O)(=O)c1cn(C)cn1)O2 | inactive
Cc1ccc(S(=O)(=O)N(C)C[C@@H]2Oc3ccc(NC(=O)Nc4ccc(C(F)(F)F)cc4)cc3CC(=O)N([C@H](C)CO)C[C@@H]2C)cc1 | active
C[C@H]1O[C@@H](O[C@H]2[C@@H](O)C[C@H](O[C@H]3[C@@H](O)C[C@H](O[C@H]4CC[C@@]5(C)[C@H](CC[C@@H]6[C@@H]5CC[C@]5(C)[C@@H](C7=CC(=O)OC7)CC[C@]65O)C4)O[C@@H]3C)O[C@@H]2C)C[C@H](O)[C@@H]1O | active
CN1C(=O)COc2cc(N)ccc21 | inactive
COc1ccc(CN(CCN(C)C)c2ccccn2)cc1.O=C(O)C=CC(=O)O | inactive
O=C(C[C@@H]1C[C@H]2c3cc(NC(=O)Nc4ccc(C(F)(F)F)cc4)ccc3O[C@H]2[C@H](CO)O1)NCc1cc(F)ccc1F | inactive
C[C@H](CO)N1C[C@H](C)[C@@H](CN(C)C(=O)Nc2ccc3c(c2)OCO3)Oc2ccc(NC(=O)CCN3CCOCC3)cc2C1=O | inactive
C[N+](C)(C)CCCCNC(=O)[C@H]1C[C@H]2C(=O)N3CCC[C@H]3C(=O)N2[C@H]1c1cccc(OCCO)c1 | inactive
C[C@@H]1CN([C@@H](C)CO)C(=O)c2cc(NC(=O)Nc3ccccc3)ccc2O[C@@H]1CN(C)Cc1ccc(-c2ccccc2)cc1 | active
C[C@H](CO)N1C[C@H](C)[C@@H](CN(C)Cc2ccc(-c3ccccc3)cc2)Oc2c(NC(=O)CCCCCC(=O)Nc3ccccc3N)cccc2C1=O | inactive
COc1ccc(C[C@H](N)C(=O)N[C@H]2[C@@H](O)[C@@H](n3cnc4c(N(C)C)ncnc43)O[C@@H]2CO)cc1 | active
C[C@H](CO)N1C[C@H](C)[C@@H](CN(C)S(=O)(=O)c2cccs2)Oc2ccc(NS(=O)(=O)c3ccc(F)cc3)cc2C1=O | inactive
C[C@@H]1CN([C@H](C)CO)C(=O)c2cc(NC(=O)Cc3ccccc3)ccc2O[C@@H](C)CCCCO[C@@H]1CN(C)S(=O)(=O)c1cccs1 | inactive
CC(C)N(CCOc1c(Br)cc(/C=C/C(=O)NCCCOc2c(Br)cc(CCN(C)C)cc2Br)cc1Br)C(C)C | active
CC1CCC2(OC1)OC1CC3C4CC=C5CC(O)CCC5(C)C4CCC3(C)C1C2C (centres undefined) | inactive
C[C@H](CO)N1C[C@H](C)[C@H](CN(C)C(=O)Nc2ccccc2)Oc2ccc(NC(=O)Nc3ccc(C(F)(F)F)cc3)cc2C1=O | active
COc1cccc(S(=O)(=O)N(C)C[C@@H]2Oc3ncc(-c4cccc(F)c4)cc3C(=O)N([C@H](C)CO)C[C@@H]2C)c1 | inactive

Compound | cytotoxicity call
O=C(C[C@@H]1CC=CCC[C@@H](Cc2ccc(F)cc2)C(=O)OC[C@@H](Cc2c[nH]c3ccccc23)NC1=O)N[C@H](CO)Cc1ccccc1 | active
C[C@@H]1CN([C@H](C)CO)C(=O)c2cc(Br)cnc2O[C@@H]1CN(C)S(=O)(=O)c1ccccc1 | inactive
C[C@@H]1CCCCO[C@@H](CN(C)C(=O)NC2CCCCC2)[C@H](C)CN([C@@H](C)CO)C(=O)c2cc(NC(=O)Nc3ccc(C(F)(F)F)cc3)ccc2O1 | inactive
C[C@@H]1CN([C@@H](C)CO)C(=O)Cc2cc(NC(=O)Cc3cn(C)c4ccccc34)ccc2O[C@H]1CN(C)Cc1ccc(Cl)c(Cl)c1 | inactive
C[C@@H]1CN([C@H](C)CO)C(=O)Cc2cc(NS(=O)(=O)c3cn(C)cn3)ccc2O[C@H]1CN(C)S(=O)(=O)c1ccc(F)cc1 | inactive
CCNC(=O)C[C@@H]1C=C[C@H](NC(=O)C2CC2)[C@@H](CO)O1 | inactive
COC[C@@H]1CN(C(=O)[C@H]2CCCN2C)N1 | inactive
COC1C=COC2(C)Oc3c(C)c(O)c4c(O)c(c(C=NN5CCN(C6CCCC6)CC5)c(O)c4c3C2=O)NC(=O)C(C)=CC=CC(C)C(O)C(C)C(O)C(C)C(OC(C)=O)C1C (centres undefined) | inactive
CC(C)(O)c1ccccc1CC[C@@H](SCC1(CC(=O)O)CC1)c1cccc(/C=C/c2ccc3ccc(Cl)cc3n2)c1 | active
CCCCCCOC(=O)N=C(N)c1ccc(NCc2nc3cc(C(=O)N(CCC(=O)OCC)c4ccccn4)ccc3n2C)cc1.CS(=O)(=O)O | inactive
COc1ccc(NC(=O)Nc2ccc3c(c2)C(=O)N([C@@H](C)CO)C[C@H](C)[C@@H](CN(C)C(=O)Nc2ccc(C(F)(F)F)cc2)OCCCC[C@H](C)O3)cc1 | inactive
C[C@@H]1CN([C@@H](C)CO)C(=O)c2cc(NC(=O)Nc3ccccc3)ccc2O[C@@H](C)CCCCO[C@@H]1CN(C)CC1CCCCC1 | active
COC(=O)[C@H](Cc1ccccc1)N1CC2=C[C@@H](C3CC3)n3c(=O)n(C)c(=O)n3[C@H]2[C@@H]1[C@@H](O)CCn1cc(-c2cccc(/C=C/C(=O)NO)c2)nn1 | inactive
Cc1cc(C(=O)Nc2cccc3c2O[C@H](CN(C)S(=O)(=O)c2ccc(F)cc2)[C@@H](C)CN([C@H](C)CO)C3=O)n(C)n1 | inactive
O=C(NCC(F)(F)F)[C@@H]1c2ccccc2C(=O)N(CC23CC4CC(CC(C4)C2)C3)[C@H]1c1ccc(CO)cc1 | inactive
C[C@@H]1CN([C@H](C)CO)C(=O)c2cc(NC(=O)Nc3ccc(C(F)(F)F)cc3)ccc2O[C@H]1CN(C)C(=O)NC1CCCCC1 | inactive
Cc1ccc(S(=O)(=O)Nc2cccc3c2O[C@@H](CN(C)C(=O)Nc2cccc4ccccc24)[C@H](C)CN([C@@H](C)CO)C3=O)cc1 | inactive
C[C@@H]1CN([C@H](C)CO)C(=O)Cc2cc(NC(=O)Nc3ccccc3)ccc2O[C@H]1CN(C)S(C)(=O)=O | inactive
CC[C@H](C)[C@H]1O[C@]2(C=C[C@@H]1C)C[C@@H]1C[C@@H](C/C=C(\C)[C@@H](O[C@H]3C[C@H](OC)[C@@H](O[C@H]4C[C@H](OC)[C@@H](NC(C)=O)[C@H](C)O4)[C@H](C)O3)[C@@H](C)/C=C/C=C3\CO[C@@H]4[C@H](O)C(C)=C[C@@H](C(=O)O1)[C@]34O)O2 | active
C[C@H]1CN([C@@H](C)CO)C(=O)c2cc(Br)cnc2O[C@@H]1CN(C)Cc1cccc(C(=O)O)c1 | inactive
